Experimental data: PubChem BioAssay AID624405 (Broad Institute, 2012)
Among all 1,900 compounds or so, about 250 (13%) were called active. Inconclusive results (about 4%) are left out. A selection follows. Measured potencies and affinities stand elsewhere. A number with no mark means an inactive call.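 Rule for the calls: active = fitted curve reaches 40% rescue activity at or below the top valid dose, in every test run; inconclusive = test runs disagree, some active and some inactive; inactive = every run misses the threshold or moves the wrong way.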

Assay: rescue of simvastatin-induced ATP loss – cell-based, C2C12 myotubes, ATP luminescence, cherry pick, dose response (AID 624405);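 note: myotubes are challenged with simvastatin at 10 µM to lower ATP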
Conditions: 48 h, scaled: DMSO wells 0, geranylgeraniol wells 100; series mostly up to 19.5 µM; rescue activity (ATP increase): at the top concentration

Row | SMILES | rescue activity (ATP increase)
1 | Clc1ccc(Cn2ncc3c(N4CCOCC4)ncnc32)cc1 | 20.7%
2 | CCN(CC)c1ncnc2c1cnn2Cc1ccc(Cl)cc1 | 29.6%
3 | Cc1ccc(Cn2ncc3c(NCCCN(C)C)ncnc32)cc1 | 23.2%
4 | CCC(C)Nc1ncnc2c1cnn2Cc1ccc(Cl)cc1 (stereo not drawn) | 3.88%
5 | Cc1ccc(Cn2ncc3c(N4CCCC4)ncnc32)cc1 | 19.3%
6 | CC(C)CNc1ncnc2c1cnn2Cc1ccc(Cl)cc1 | 15%
7 | COc1ccccc1N1CCN(C(=O)c2cc(-c3ccc(F)cc3)[nH]c2C)CC1 | 9.61%
8 | COc1cc(C)c(S(=O)(=O)n2ccc(C)n2)cc1C | 25.8%
9 | C[C@@H]1CN([C@@H](C)CO)C(=O)c2cc(C3=CCCCC3)cnc2O[C@H]1CN(C)Cc1ccccc1F | -13.2%
10 | CC(=O)Nc1sc2c(c1C#N)CCC(C)C2 (stereo not drawn) | 47.3%
11 | Cc1noc(C)c1NC(=O)Nc1ccc2c(c1)CC(=O)N([C@H](C)CO)C[C@H](C)[C@@H](CN(C)Cc1ccc(Oc3ccccc3)cc1)O2 | -27.8%
12 | C[C@H]1CCCCO[C@H](CN(C)S(=O)(=O)c2cccs2)[C@@H](C)CN([C@@H](C)CO)C(=O)c2cc(NC(=O)Nc3ccc(F)cc3)ccc2O1 | -16.9%
13 | C[C@H](CO)N1C[C@H](C)[C@H](CN(C)Cc2ccc(Oc3ccccc3)cc2)Oc2ccc(NC(=O)Nc3ccc(C(F)(F)F)cc3)cc2CC1=O | -13.6%
14 | C[C@H](CO)N1C[C@H](C)[C@@H](CN(C)Cc2ccc(-c3ccccc3)cc2)Oc2ccc(NC(=O)c3ccncc3)cc2CC1=O | 18.2%
15 | Cc1c(Cl)cccc1NC(=O)CNC(=O)Cc1n[nH]c(=O)c2ccccc12 | 14.5%
16 | C[C@@H]1CCCCO[C@@H](CN(C)C(=O)Nc2cccc3ccccc23)[C@H](C)CN([C@H](C)CO)C(=O)c2cc(NS(=O)(=O)c3ccc(Cl)cc3)ccc2O1 | -2.76%
17 | N#Cc1nc(-c2ccco2)oc1NCCCn1ccnc1 | -0.838%
18 | O=C(Nc1ccc(S(=O)(=O)N2CCCCCC2)cc1)c1ccco1 | -49.5%
19 | N#Cc1nc(COc2ccccc2)oc1N1CCOCC1 | -18.8%
20 | CCCOc1cc(C)c(Cl)cc1S(=O)(=O)N(CC)CC | 4.93%
21 | Cc1ccc(S(=O)(=O)Nc2ccc3c(c2)C(=O)N([C@@H](C)CO)C[C@@H](C)[C@H](CN(C)Cc2ccc(Cl)c(Cl)c2)O3)cc1 | 25.1%
22 | C[C@@H]1CCCCO[C@H](CN(C)C(=O)Nc2ccc(F)cc2)[C@H](C)CN([C@@H](C)CO)C(=O)c2cc(NC(=O)Cc3ccccc3)ccc2O1 | -7.06%
23 | CC(C)c1ccc(CNc2nc3nc4c(c(=O)n3[nH]2)CCC4)cc1 | 32.7%
24 | Cc1ccc(S(=O)(=O)Nc2ccc3c(c2)CC(=O)N([C@@H](C)CO)C[C@H](C)[C@@H](CN(C)S(=O)(=O)c2cccs2)O3)cc1 | 10.3% [at 21 µM]
25 | CN(CC(=O)NCc1ccco1)CC(=O)Nc1ccc(F)c(F)c1F | 10.1%
26 | COc1cc(NC(=O)COC(=O)c2cc(S(=O)(=O)N3CCOCC3)ccc2F)cc(OC)c1 | -14.9%

Row | SMILES | rescue activity (ATP increase)
27 | COc1cc2c(C(=O)NCCCN3CCN(c4cccc(Cl)c4)CC3)cn(C)c(=O)c2cc1OC | -33.9%
28 | COc1ccc(S(=O)(=O)Nc2ccc3c(c2)C(=O)N([C@@H](C)CO)C[C@@H](C)[C@H](CN(C)C(=O)Nc2cccc4ccccc24)OCCCC[C@@H](C)O3)cc1 | 6.81%
29 | COc1cccc(NC(=O)CSc2nc(C)cs2)c1 | 6.93%
30 | Cc1csc(SCC(=O)Nc2cccc(S(=O)(=O)N3CCCC3)c2)n1 | -1.35%
31 | COc1ccc(S(=O)(=O)Nc2cccc3c2O[C@H](CN(C)C(=O)Nc2ccc(C(F)(F)F)cc2)[C@H](C)CN([C@H](C)CO)C3=O)cc1 | 36.2%
32 | C[C@H](CO)N1C[C@H](C)[C@H](CN(C)Cc2ccc(Oc3ccccc3)cc2)Oc2ccc(NC(=O)Nc3ccc(F)cc3)cc2CC1=O | -9.22% [at 21 µM]
33 | C[C@@H]1CN([C@@H](C)CO)C(=O)c2cc(C#Cc3ccccc3F)cnc2O[C@H]1CN(C)S(=O)(=O)c1ccccc1F | 23.5%
34 | CCN(CC)CC(=O)n1c2c(c3ccccc31)CCCC2 | 4.55%
35 | Clc1ccc(Cn2ncc3c(NCc4ccccc4)ncnc32)cc1 | -175%
36 | O=C(Nc1ccc(S(=O)(=O)N2CCC(C(=O)NC3CCCCC3)CC2)cc1)c1ccco1 | -43.5%
37 | Nc1ccc2c(S(=O)(=O)O)cccc2c1S(=O)(=O)O | 2.73%
38 | O=C(Cn1nnc(-c2ccncc2)n1)N(C1CCCCC1)C1CCCCC1 | 0.984%
39 | COCCn1nnnc1CN(CCc1ccc(OC)c(OC)c1)Cc1cc2ccc(C)cc2[nH]c1=O | -20%
40 | COc1ccc(NC(=O)Nc2ccc3c(c2)CC(=O)N([C@@H](C)CO)C[C@@H](C)[C@H](CN(C)C(=O)Nc2cccc4ccccc24)O3)cc1 | 14.7%
41 | O=C(CCC1COc2ccccc2O1)Nc1ccccn1 (stereo not drawn) | 3.48%
42 | C[C@@H]1CCCCO[C@@H](CN(C)S(=O)(=O)c2ccc(Cl)cc2)[C@@H](C)CN([C@@H](C)CO)C(=O)c2cc(NS(C)(=O)=O)ccc2O1 | -3.2%
43 | C[C@@H]1CCCCO[C@@H](CN(C)S(=O)(=O)c2ccc(Cl)cc2)[C@@H](C)CN([C@H](C)CO)C(=O)c2cc(NS(C)(=O)=O)ccc2O1 | -1.83%
44 | CCC(=O)c1ccc(OCC(=O)O)cc1 | 0.815%
45 | COc1cc(OC)cc(-c2nc3nc(C)c(CCC(=O)O)c(C)n3n2)c1 | 6.93%
46 | O=C(CSc1nnc2ccccn12)NNC(=O)c1cccc(Cl)c1 | 21.5%
47 | COC(=O)c1ccc(CSc2nc3c(cnn3-c3ccc(C)c(C)c3)c(=O)[nH]2)o1 | -19.7%
48 | COc1ccc(S(=O)(=O)Nc2ccc3c(c2)C(=O)N([C@H](C)CO)C[C@H](C)[C@@H](CN(C)S(=O)(=O)c2ccc(F)cc2)OCCCC[C@H](C)O3)cc1 | -6.4%
49 | COc1ccc(CC(=O)Nc2cc(C)on2)cc1 | 10.1%
50 | C[C@@H]1CCCCO[C@H](CN(C)C(=O)Cc2ccccc2)[C@@H](C)CN([C@@H](C)CO)C(=O)c2cc(NS(=O)(=O)c3cn(C)cn3)ccc2O1 | -34.5% [at 10 µM]
51 | O=S(=O)(c1ccccc1C(F)(F)F)N1CCN(S(=O)(=O)c2ccccc2C(F)(F)F)CC1 | 16%
52 | CN1C(=O)c2cc(NC(=O)c3cnccn3)ccc2OC[C@H]2O[C@H](CC(=O)NCC3CCCCC3)CC[C@H]21 | 0.092% [at 21 µM]

Row | SMILES | rescue activity (ATP increase)
53 | O=C(O)c1ccc(C(=O)c2ccc3c(c2)C(=O)N(Cc2ccco2)C3=O)cc1 | 10.5%
54 | Cc1noc(C)c1S(=O)(=O)Nc1ccc2c(c1)C(=O)N([C@H](C)CO)C[C@H](C)[C@@H](CN(C)C(=O)Nc1cccc3ccccc13)O2 | 27.1% [at 21 µM]
55 | COc1ccc(C#Cc2cnc3c(c2)C(=O)N([C@@H](C)CO)C[C@H](C)[C@H](CN(C)C(=O)Nc2cccc(OC)c2)O3)cc1 | -1.46%
56 | C[C@H](CO)N1C[C@H](C)[C@@H](CN(C)Cc2ccc(C(=O)Nc3ccccc3N)cc2)Oc2ccc(NC(=O)Nc3cccc4ccccc34)cc2C1=O | 9.69% [at 16 µM]
57 | COc1ccc(NC(=O)Nc2ccc3c(c2)C(=O)N([C@@H](C)CO)C[C@H](C)[C@H](CN(C)Cc2ccc(C(F)(F)F)cc2)OCCCC[C@@H](C)O3)cc1 | -38.9%
58 | COc1ccc(N=Cc2sc(O)c3ccccc23)cc1 | 19.5%
59 | C[C@@H]1CN([C@H](C)CO)C(=O)c2cc(C3=CCCCC3)cnc2O[C@H]1CN(C)Cc1ccccc1F | -23.7%
60 | Cn1c(CCN2CCCCC2)nc2cc(NC(=O)Nc3ccccc3)ccc21 | -7.55%
61 | CC(C(=O)N1CCCc2ccccc21)N1C(=O)c2ccccc2C1=O (stereo not drawn) | -3.35%
62 | CCN(CC)C(=O)c1ccc(NS(=O)(=O)c2ccccc2)cc1 | 0.963%
63 | NNC(=O)COc1cccc2cccnc12 | 37.3%
64 | O=c1[nH]c(Nc2ccccc2Cl)cc2ccccc12 | -28.7%
65 | CC(C)(C)C(=O)COC(=O)CNC(=O)c1ccc(Oc2ccccc2)cc1 | 0.797%
66 | C[C@H]1CN([C@@H](C)CO)C(=O)Cc2cc(N(C)C)ccc2O[C@@H]1CN(C)Cc1ccc(Cl)c(Cl)c1 | 22.2% [at 21 µM]
67 | Cc1ccc(S(=O)(=O)Nc2ccc3c(c2)CC(=O)N([C@@H](C)CO)C[C@@H](C)[C@@H](CN(C)Cc2ccc(Cl)c(Cl)c2)O3)cc1 | 13.8% [at 21 µM]
68 | C[C@@H]1CN([C@H](C)CO)C(=O)Cc2cc(N(C)C)ccc2O[C@@H]1CN(C)Cc1ccc(Cl)c(Cl)c1 | 34.4%
69 | C[C@@H]1CN([C@H](C)CO)C(=O)Cc2cc(NS(C)(=O)=O)ccc2O[C@@H]1CN(C)Cc1ccc(Cl)c(Cl)c1 | 27.2%
70 | Cc1ccc(S(=O)(=O)Nc2ccc3c(c2)CC(=O)N([C@@H](C)CO)C[C@@H](C)[C@H](CN(C)Cc2ccc(Cl)c(Cl)c2)O3)cc1 | 29%
71 | C[C@@H]1CN([C@H](C)CO)C(=O)Cc2cc(NS(=O)(=O)c3ccc(Cl)cc3)ccc2O[C@H]1CN(C)Cc1ccc(Cl)c(Cl)c1 | 32%
72 | Cc1ccc(S(=O)(=O)Nc2ccc3c(c2)CC(=O)N([C@H](C)CO)C[C@@H](C)[C@H](CN(C)Cc2ccc(Cl)c(Cl)c2)O3)cc1 | 21.4%
73 | Cc1ccc(S(=O)(=O)Nc2ccc3c(c2)CC(=O)N([C@H](C)CO)C[C@@H](C)[C@@H](CN(C)Cc2ccc(Cl)c(Cl)c2)O3)cc1 | 26.6%
74 | C[C@H](CO)N1C[C@H](C)[C@@H](CN(C)C(=O)Nc2ccc(C(F)(F)F)cc2)OCCCC[C@H](C)Oc2ccc(NC(=O)Nc3cccc4ccccc34)cc2C1=O | -7.78%
75 | CC(=O)c1ccc(NC(=O)c2cc(-c3cccs3)on2)cc1 | -10.8%
76 | C=C[C@@H]1c2c(F)cccc2N(S(=O)(=O)c2ccc(C)cc2)[C@H](c2ccc(C(=O)OC)cc2)C1(C#N)C#N | -79.5%
77 | Cc1noc(C)c1NC(=O)N(C)C[C@@H]1OCCCC[C@@H](C)Oc2ccc(NS(=O)(=O)c3cn(C)cn3)cc2C(=O)N([C@H](C)CO)C[C@@H]1C | -3.29%
78 | C[C@@H]1CN([C@H](C)CO)C(=O)Cc2cc(NC(=O)Cc3cn(C)c4ccccc34)ccc2O[C@H]1CN(C)Cc1ccc2c(c1)OCO2 | 27.4% [at 21 µM]
